In PubChem BioAssay:
Activity calls are given as the source filed them. Unless noted, the rule behind the calls is not given here.

Columns and labels:
[1] = anti-His antibody binders, primary screen, artefact control for SMM control protein annotation, biochemical, small-molecule microarray, 635 nm fluorescence (AID 1128); conditions: anti-His Alexa647 antibody binding, higher = more signal;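 note: score merges feature fluorescence with signal-to-noise for each printed compound spot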
[2] = test system: Human papillomavirus type 1a E7 protein (residues 1-88); assay: HPV1a E7 small-molecule binders, primary screen, biochemical, small-molecule microarray, residues 1-88, 635 nm (AID 1129); conditions: small-molecule microarray binding, fluorescence 635 nm; higher = more signal
[3] = biological target: Focal adhesion kinase 1 (Homo sapiens) (UniProt Q05397); assay: small-molecule microarray binders of FAK, primary screen, biochemical, 635/667 nm fluorescence, BSA, DTT (AID 1130); conditions: PTK2 binding, 635 nm fluorescence, higher = more signal;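 note: composite of spot emission at 667 nm and signal to noise over triplicate slides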
Chain of Focal adhesion kinase 1 (Homo sapiens) (Q05397 whole entry, looked up): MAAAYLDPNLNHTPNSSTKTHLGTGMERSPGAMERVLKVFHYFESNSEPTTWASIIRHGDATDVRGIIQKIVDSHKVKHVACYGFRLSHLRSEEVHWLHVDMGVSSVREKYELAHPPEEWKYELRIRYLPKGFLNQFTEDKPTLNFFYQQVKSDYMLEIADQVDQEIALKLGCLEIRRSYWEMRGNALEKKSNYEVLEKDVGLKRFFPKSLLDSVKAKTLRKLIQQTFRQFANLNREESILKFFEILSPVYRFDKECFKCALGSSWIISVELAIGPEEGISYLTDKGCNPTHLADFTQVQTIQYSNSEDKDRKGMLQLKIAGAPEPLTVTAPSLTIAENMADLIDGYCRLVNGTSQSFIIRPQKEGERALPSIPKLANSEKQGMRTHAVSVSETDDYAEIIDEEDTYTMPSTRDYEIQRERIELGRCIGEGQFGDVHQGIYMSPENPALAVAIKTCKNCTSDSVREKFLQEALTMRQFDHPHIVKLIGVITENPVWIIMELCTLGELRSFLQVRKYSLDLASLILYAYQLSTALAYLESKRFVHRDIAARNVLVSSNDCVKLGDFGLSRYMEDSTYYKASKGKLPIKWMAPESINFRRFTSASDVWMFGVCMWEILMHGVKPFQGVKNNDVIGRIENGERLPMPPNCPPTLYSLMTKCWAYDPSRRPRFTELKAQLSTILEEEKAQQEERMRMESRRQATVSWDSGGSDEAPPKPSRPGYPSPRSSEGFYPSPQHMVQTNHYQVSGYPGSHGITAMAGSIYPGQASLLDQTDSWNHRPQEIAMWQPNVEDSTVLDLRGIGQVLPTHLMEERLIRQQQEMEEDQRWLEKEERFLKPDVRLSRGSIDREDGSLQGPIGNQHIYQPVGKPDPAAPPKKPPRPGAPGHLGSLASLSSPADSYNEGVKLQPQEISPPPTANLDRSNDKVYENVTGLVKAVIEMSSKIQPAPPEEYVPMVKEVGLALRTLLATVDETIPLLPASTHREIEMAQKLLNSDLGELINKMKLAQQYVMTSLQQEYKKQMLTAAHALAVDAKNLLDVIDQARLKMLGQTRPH

[4] = test system: Fibrinogen (Alexa647-labelled); assay: fibrinogen binders on compound microarrays, profiling panel, artefact control for SMM control-protein annotation, biochemical, small-molecule microarray, 635/667 nm fluorescence (AID 1131); conditions: fibrinogen-A647 binding fluorescence, higher = more signal;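 note: z-score merges 667 nm fluorescence with per-spot signal-to-noise over triplicate slides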
[5] = biological target: Follistatin (Homo sapiens) (UniProt P19883); assay: follistatin binders on small-molecule microarrays, primary screen, biochemical, small-molecule microarray, 635/667 nm fluorescence (AID 1132); conditions: FST binding, 635 nm fluorescence, higher = more signal
Chain of Follistatin (Homo sapiens) (P19883 whole entry, looked up): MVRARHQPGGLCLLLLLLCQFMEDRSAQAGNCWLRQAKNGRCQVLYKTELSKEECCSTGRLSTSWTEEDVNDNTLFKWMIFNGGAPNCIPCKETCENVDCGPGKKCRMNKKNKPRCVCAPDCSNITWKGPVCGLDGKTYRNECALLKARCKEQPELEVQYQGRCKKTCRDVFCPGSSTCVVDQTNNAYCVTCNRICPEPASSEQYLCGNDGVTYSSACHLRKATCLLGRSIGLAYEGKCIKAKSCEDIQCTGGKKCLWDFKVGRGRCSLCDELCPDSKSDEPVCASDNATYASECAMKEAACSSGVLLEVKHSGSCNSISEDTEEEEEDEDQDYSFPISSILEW

[6] = biological target: Fibroblast growth factor 2 (Homo sapiens) (UniProt P09038); assay: FGF2 binders on small-molecule microarrays, primary screen, biochemical, small-molecule microarray, 635/667 nm fluorescence (AID 1133); conditions: small-molecule microarray binding, FGF2, fluorescence 635/667; higher = more signal
Chain of Fibroblast growth factor 2 (Homo sapiens) (P09038 whole entry, looked up): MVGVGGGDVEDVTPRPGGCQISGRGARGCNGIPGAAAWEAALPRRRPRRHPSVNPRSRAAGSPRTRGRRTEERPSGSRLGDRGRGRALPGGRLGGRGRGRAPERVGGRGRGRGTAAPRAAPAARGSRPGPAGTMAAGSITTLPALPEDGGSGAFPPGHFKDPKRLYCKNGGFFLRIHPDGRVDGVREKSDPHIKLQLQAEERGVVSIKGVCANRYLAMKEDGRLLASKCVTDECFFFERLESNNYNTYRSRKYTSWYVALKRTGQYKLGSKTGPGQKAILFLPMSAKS

[7] = mitochondrial membrane potential change in A549 cells, profiling panel, cell-based, JC-1 fluorescence, basal, 24 h, 100 nL (AID 1138); conditions: higher = more signal;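 note: A549 lung adenocarcinoma cells under basal conditions with no added stimulus; test concentration not given here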
Lefty1 = Lefty1 binders on small-molecule microarrays, primary screen, biochemical, small-molecule microarray, 635/667 nm fluorescence (AID 1139); conditions: small-molecule microarray binding, fluorescence 635/667; higher = more signal
[8] = test system: wheat germ agglutinin (Triticum aestivum), Alexa647-labelled; assay: wheat germ agglutinin binders on compound microarrays, profiling panel, artefact control for SMM control-protein annotation, biochemical, small-molecule microarray, 635/667 nm fluorescence (AID 1140); conditions: WGA-A647 binding, 635 nm fluorescence, higher = more signal;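 note: score merges 667 nm feature emission with signal to noise over triplicate slides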
[9] = biological target: Luciferin 4-monooxygenase (Photinus pyralis) (UniProt P08659); assay: firefly luciferase enzyme inhibitors, primary screen, biochemical, luminescence, purified enzyme, 2006 set (AID 1141); conditions: SteadyGlo luminescence, 30 min, higher = more signal, called active from +8 up or from −8 down;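 note: cell-free assay with purified firefly luciferase at 100 ng per well in PBS; test concentration not given here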
Chain of Luciferin 4-monooxygenase (Photinus pyralis) (P08659 whole entry, looked up): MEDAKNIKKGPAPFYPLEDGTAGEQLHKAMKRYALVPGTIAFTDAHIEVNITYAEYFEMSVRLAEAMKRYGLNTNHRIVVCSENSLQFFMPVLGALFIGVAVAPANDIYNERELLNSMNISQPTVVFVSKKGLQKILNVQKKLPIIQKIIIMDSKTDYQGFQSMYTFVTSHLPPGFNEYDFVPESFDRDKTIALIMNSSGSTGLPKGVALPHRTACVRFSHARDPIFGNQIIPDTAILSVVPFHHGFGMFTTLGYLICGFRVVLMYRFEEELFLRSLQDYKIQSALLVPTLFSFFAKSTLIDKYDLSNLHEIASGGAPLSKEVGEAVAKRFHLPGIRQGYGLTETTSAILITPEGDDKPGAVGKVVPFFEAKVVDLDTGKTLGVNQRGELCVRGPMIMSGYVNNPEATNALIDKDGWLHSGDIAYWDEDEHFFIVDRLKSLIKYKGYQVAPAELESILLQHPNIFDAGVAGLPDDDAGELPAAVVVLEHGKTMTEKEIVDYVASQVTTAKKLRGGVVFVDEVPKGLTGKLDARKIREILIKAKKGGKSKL

[10] = test system: Wnt5a (protein binding on small-molecule microarray); assay: Wnt5a binders on small-molecule microarray, primary screen, biophysical, 635/667 nm fluorescence (AID 1142); conditions: 635 nm fluorescence, higher = more signal;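 note: fluorescence read at 667 nm with signal to noise per printed feature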
[11] = cell viability in Huh7 cells, primary screen, cytotoxicity control for HCV replication inhibitor project, CellTiter-Glo luminescence, basal, 48 h (AID 1143); conditions: Huh7 HCV replicon, higher = more signal, called active from +8 up or from −8 down;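 note: Huh7 hepatoma cells carrying a hepatitis C replication reporter with no stimulus; test concentration not given here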
[12] = P. aeruginosa biofilm formation inhibitors, primary screen, PAO1 strain, BacTiter-Glo luminescence, LB-PBS (AID 1144); conditions: 12 h, higher = more signal
[13] = CREB reporter modulators without forskolin, primary screen, cell-based, PC12, CRE-LacZ reporter, unstimulated (AID 1145); conditions: no forskolin, luminescence, 4.5 h, higher = more signal, called active from +8 up or from −8 down
[14] = CREB reporter modulators under forskolin, primary screen, cell-based, PC12, CRE-LacZ reporter, forskolin-stimulated (AID 1146); conditions: luminescence, 4.5 h, higher = more signal, called active from +8 up or from −8 down;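 note: PC12 cells with 6xCRE LacZ reporter stimulated by forskolin 10 µM; beta-galactosidase reporter signal reflecting CREB driven transcription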
[15] = biological target: Streptavidin (Streptomyces avidinii) (UniProt P22629); assay: streptavidin binders on small-molecule microarray, primary screen, artefact control for SMM compound annotation, biophysical, 635/667 nm fluorescence (AID 1147); conditions: streptavidin binding, higher = more signal;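 note: signal reflects streptavidin binding to arrayed compounds as a control protein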
Chain of Streptavidin (Streptomyces avidinii) (P22629 whole entry, looked up): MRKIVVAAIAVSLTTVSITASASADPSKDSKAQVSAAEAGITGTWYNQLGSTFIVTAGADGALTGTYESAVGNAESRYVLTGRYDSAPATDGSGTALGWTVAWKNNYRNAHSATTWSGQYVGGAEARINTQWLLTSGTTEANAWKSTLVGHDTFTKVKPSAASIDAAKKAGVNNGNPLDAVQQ

[16] = small-molecule binders of probe aInhba, primary screen, biochemical, small-molecule microarray, 635/667 nm fluorescence (AID 1148); conditions: higher = more signal;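 note: score merges 667nm spot fluorescence with signal-to-noise for antibody binding to printed compounds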
Torsin-1A (Homo sapiens) [17] = biological target: Torsin-1A (Homo sapiens) (UniProt O14656); assay: torsin A binders from cell lysate, primary screen, small-molecule microarray, wild-type, 635/667 nm (AID 1149); conditions: COS7 hTOR1A-WT lysate, 635 nm fluorescence, higher = more signal
Chain of Torsin-1A (Homo sapiens) (O14656 whole entry, looked up): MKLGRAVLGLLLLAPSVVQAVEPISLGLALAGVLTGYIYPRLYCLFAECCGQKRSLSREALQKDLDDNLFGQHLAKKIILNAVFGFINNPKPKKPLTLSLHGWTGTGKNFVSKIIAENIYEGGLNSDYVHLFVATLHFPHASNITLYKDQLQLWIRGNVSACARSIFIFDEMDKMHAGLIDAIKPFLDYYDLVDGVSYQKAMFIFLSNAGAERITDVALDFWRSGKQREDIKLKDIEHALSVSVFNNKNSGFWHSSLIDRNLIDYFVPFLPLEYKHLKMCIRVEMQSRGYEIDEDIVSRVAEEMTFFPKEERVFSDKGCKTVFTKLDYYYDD

Torsin-1A (Homo sapiens) [18] = biological target: Torsin-1A (Homo sapiens) (UniProt O14656); assay: small-molecule binders of mutant TOR1A in lysate, primary screen, cell lysate, small-molecule microarray, COS7 lysate, 635/667 nm fluorescence (AID 1150); conditions: COS7 hTOR1A mutant lysate, 635 nm fluorescence, higher = more signal;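 note: score pools 667 nm emission and signal to noise measuring lysate protein binding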
[19] = test system: Sonic hedgehog protein (Shh); assay: small-molecule binders of Shh protein, primary screen, biochemical, small-molecule microarray, 635/667 nm fluorescence (AID 1151); conditions: small-molecule microarray binding, 635 nm fluorescence; higher = more signal;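 note: Shh protein binding to compounds spotted on small-molecule microarray slides; score combines spot fluorescence intensity with signal-to-noise across triplicate slides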

O=C1O[C@@H](c2ccccc2)[C@@H](c2ccccc2)N2[C@@H](c3ccc(OCCO)cc3)[C@]3(C(=O)Nc4ccc(C#CCCO)cc43)[C@@H](C(=O)NC[C@H](O)c3ccccc3)[C@H]12
composite z-score [1]: 0.797
composite z-score [2]: 1.17
composite z-score [3]: 0.947
composite z-score [4]: 0.668
composite z-score [5]: 1.34
composite z-score [6]: 1.01
z-score [7]: 0.225
composite z-score (Lefty1): 0.958
composite z-score [8]: 0.356
z-score [9]: -1.15 (inactive)
composite z-score [10]: 0.425
z-score [11]: -0.673 (inactive)
z-score [12]: -0.703 (inactive)
z-score [13]: -0.141 (inactive)
z-score [14]: 0.119 (inactive)
composite z-score [15]: 0.477
composite z-score [16]: 0.288
composite z-score (Torsin-1A (Homo sapiens) [17]): 0.458
composite z-score (Torsin-1A (Homo sapiens) [18]): 0.652
composite z-score [19]: 1.88

[N-]=[N+]=NCc1ccccc1[C@@H]1OC(c2ccc(OCCCO)cc2)=N[C@]1(CCS(=O)(=O)c1ccccc1)C(=O)N1CCOCC1
composite z-score [1]: 3.06
composite z-score [2]: 1.24
composite z-score [3]: 0.531
composite z-score [4]: 1
composite z-score [5]: 1.16
composite z-score [6]: 0.138
z-score [7]: -0.191
composite z-score (Lefty1): 0.186
composite z-score [8]: 1.24
z-score [9]: -1.43 (inactive)
composite z-score [10]: 0.477
z-score [11]: -4.07 (inactive)
z-score [12]: -0.344 (inactive)
z-score [13]: 1.59 (inactive)
z-score [14]: -1.08 (inactive)
composite z-score [15]: 1.5
composite z-score [16]: 0.351
composite z-score (Torsin-1A (Homo sapiens) [17]): 0.796
composite z-score (Torsin-1A (Homo sapiens) [18]): 0.947
composite z-score [19]: -0.149

COc1ccc([C@H]2OC[C@@H]3CCC(=O)N32)cc1
composite z-score [1]: 0.822
composite z-score [2]: 1.02
composite z-score [3]: 0.0902
composite z-score [4]: 0.362
composite z-score [5]: 0.886
composite z-score [6]: 0.031
z-score [7]: 0.779
composite z-score (Lefty1): 1.36
composite z-score [8]: 0.329
z-score [9]: -0.699 (inactive)
composite z-score [10]: 0.279
z-score [11]: 0.638 (inactive)
z-score [12]: 0.495 (inactive)
z-score [13]: 1.2 (inactive)
z-score [14]: 0.426 (inactive)
composite z-score [15]: 0.711
composite z-score [16]: 0.114
composite z-score (Torsin-1A (Homo sapiens) [17]): 1.08
composite z-score (Torsin-1A (Homo sapiens) [18]): 0.214
composite z-score [19]: 0.79

NC(=O)N1C(=O)C2C(C1=O)C1C=C(CCCO)C2C(C2CC2)N1Cc1cc2c(cc1Br)OCO2 (stereo not given)
composite z-score [1]: 1.06
composite z-score [2]: -1.06
composite z-score [3]: 0.164
composite z-score [4]: 0.928
composite z-score [5]: 0.246
composite z-score [6]: -0.407
z-score [7]: 0.158
composite z-score (Lefty1): 0.969
composite z-score [8]: 0.847
z-score [9]: -1.13 (inactive)
composite z-score [10]: -0.219
z-score [11]: -0.387 (inactive)
z-score [12]: 1.44 (inactive)
z-score [13]: 4.37 (inactive)
z-score [14]: 0.0317 (inactive)
composite z-score [15]: 0.129
composite z-score [16]: -0.157
composite z-score (Torsin-1A (Homo sapiens) [17]): 0.0457
composite z-score (Torsin-1A (Homo sapiens) [18]): 0.28
composite z-score [19]: 0.195

CC(=O)Nc1cc(Br)ccc1C(=O)NCc1ccccc1
composite z-score [1]: 0.69
composite z-score [2]: 0.6
composite z-score [3]: 0.265
composite z-score [4]: 0.402
composite z-score [5]: -0.0708
composite z-score [6]: -0.327
z-score [7]: 2.26
composite z-score (Lefty1): -0.285
composite z-score [8]: 0.674
z-score [9]: -0.65 (inactive)
composite z-score [10]: -0.0375
z-score [11]: -0.798 (inactive)
z-score [12]: 0.0338 (inactive)
z-score [13]: -0.348 (inactive)
z-score [14]: -1.14 (inactive)
composite z-score [15]: 0.725
composite z-score [16]: -0.0963
composite z-score (Torsin-1A (Homo sapiens) [17]): -0.0164
composite z-score (Torsin-1A (Homo sapiens) [18]): -0.0323
composite z-score [19]: -0.24

NC(=O)NCC#Cc1ccc2c(c1)[C@]1(C(=O)N2)[C@H](C(=O)O)[C@H]2C(=O)O[C@H](c3ccccc3)[C@H](c3ccccc3)N2[C@@H]1c1ccc(O)cc1
composite z-score [1]: 0.0795
composite z-score [2]: 0.0885
composite z-score [3]: 0.06
composite z-score [4]: 0.972
composite z-score [5]: 1.31
composite z-score [6]: 0.153
z-score [7]: -1.01
composite z-score (Lefty1): 0.654
composite z-score [8]: 0.642
z-score [9]: -1.5 (inactive)
composite z-score [10]: -0.0543
z-score [11]: 0.164 (inactive)
z-score [12]: -0.36 (inactive)
z-score [13]: 0.892 (inactive)
z-score [14]: -0.89 (inactive)
composite z-score [15]: 1.48
composite z-score [16]: 0.174
composite z-score (Torsin-1A (Homo sapiens) [17]): -0.359
composite z-score (Torsin-1A (Homo sapiens) [18]): -0.245
composite z-score [19]: 1.02

CCOC(=O)C1=CC[C@H]2C(=O)N(c3ccccc3)C(=O)[C@@H]12
composite z-score [1]: 2.18
composite z-score [2]: 1.32
composite z-score [3]: 0.291
composite z-score [4]: 1.04
composite z-score [5]: 1.24
composite z-score [6]: 0.385
z-score [7]: -1.44
composite z-score (Lefty1): 0.655
composite z-score [8]: 0.56
z-score [9]: 0.332 (inactive)
composite z-score [10]: 0.125
z-score [11]: -0.321 (inactive)
z-score [12]: 0.96 (inactive)
z-score [13]: 0.836 (inactive)
z-score [14]: -0.0473 (inactive)
composite z-score [15]: 0.9
composite z-score [16]: 0.19
composite z-score (Torsin-1A (Homo sapiens) [17]): 0.079
composite z-score (Torsin-1A (Homo sapiens) [18]): 1.08
composite z-score [19]: 0.814

CO[C@H]1O[C@H](CO)[C@@H](OC(=O)Nc2ccc(Br)cc2)[C@@H]2OC(=O)[C@H](Cc3cccc(Br)c3)C/C=C/C[C@@H](Cc3cccc(Br)c3)C(=O)O[C@@H]12
composite z-score [1]: 0.144
composite z-score [2]: -0.122
composite z-score [3]: 0.2
composite z-score [4]: -0.538
composite z-score [5]: 0.585
composite z-score [6]: 0.268
z-score [7]: 1.37
composite z-score (Lefty1): 0.647
composite z-score [8]: 0.616
z-score [9]: 0.671 (inactive)
composite z-score [10]: -0.149
z-score [11]: -5.6 (inactive)
z-score [12]: -2.06 (inactive)
z-score [13]: -0.878 (inactive)
z-score [14]: 0.243 (inactive)
composite z-score [15]: -0.174
composite z-score [16]: 0.0387
composite z-score (Torsin-1A (Homo sapiens) [17]): -0.541
composite z-score (Torsin-1A (Homo sapiens) [18]): 0.384
composite z-score [19]: 1.58

COc1ccc(C(O)C2C=CC3C(=O)N(C)C(=O)C3N2NC(=O)OC(C)(C)C)c2ccccc12 (stereo not given)
composite z-score [1]: 1.62
composite z-score [2]: 1.28
composite z-score [3]: 0.685
composite z-score [4]: 0.988
composite z-score [5]: 0.832
composite z-score [6]: -0.161
z-score [7]: -0.771
composite z-score (Lefty1): -0.33
composite z-score [8]: 1.31
z-score [9]: -0.9 (inactive)
composite z-score [10]: 0.364
z-score [11]: -0.144 (inactive)
z-score [12]: -0.0855 (inactive)
z-score [13]: 1.58 (inactive)
z-score [14]: -0.0415 (inactive)
composite z-score [15]: 1.13
composite z-score [16]: -0.137
composite z-score (Torsin-1A (Homo sapiens) [17]): 0.177
composite z-score (Torsin-1A (Homo sapiens) [18]): 0.644
composite z-score [19]: -0.416

O=C1NC(=O)C2C1C=CC(C(O)c1ccc(I)cc1)N2Nc1ccc(Cl)cc1Cl (stereo not given)
composite z-score [1]: 0.258
composite z-score [2]: 1.03
composite z-score [3]: 0.741
composite z-score [4]: 0.978
composite z-score [5]: 0.73
composite z-score [6]: -0.451
z-score [7]: 0.535
composite z-score (Lefty1): -0.199
composite z-score [8]: 0.661
z-score [9]: -1.33 (inactive)
composite z-score [10]: 0.372
z-score [11]: -1.58 (inactive)
z-score [12]: -1.74 (inactive)
z-score [13]: 1.77 (inactive)
z-score [14]: -0.299 (inactive)
composite z-score [15]: 1.34
composite z-score [16]: 0.337
composite z-score (Torsin-1A (Homo sapiens) [17]): 0.0137
composite z-score (Torsin-1A (Homo sapiens) [18]): 0.303
composite z-score [19]: -0.366
